Source: PubChem
Most compounds without a hit are left out; they make up all but 5.4% or so of the library.
Lassa entry inh: qHTS for Inhibitors of binding or entry into cells for Lassa Virus; Potency, µM (top dose mostly 37.9 µM), inactives show at the highest dose activity change, negative = inhibition, actives largely listed as inhibitors; 300,000 compounds, 1.2% hits; Lassa virus pseudotype entry inhibition, cell reporter; calls by dose curve; tested in HEK293 cells; further: nearly all actives have a fitted effect of over 50% in size
VACV Venus inh: qHTS for Stage-Specific Inhibitors of Vaccinia Orthopoxvirus: Venus Reporter Primary qHTS; AID 720580, 2013; Vaccinia virus Venus reporter expression, fluorescence; Potency, µM (series often up to 36.5 µM), without a hit: at the highest dose activity change, negative = inhibition, hits mostly inhibitors; 330,000 compounds, 0.46% hits; calls by dose curve; tested in A549 cells; further: nearly all actives have a fitted effect of over 30% in size
Sm TGR block: qHTS Assay for the Inhibitors of Schistosoma Mansoni Peroxiredoxins; purified TGR, DTNB reduction, TNB absorbance 405 nm; Potency, µM (doses to about 114 µM), for inactives: top-dose activity change, negative = inhibition, most hits filed as inhibitors; 360,000 compounds, 3% hits; AID 485364, 2010; active means well fitted inhibition curve with a large enough effect; inconclusive means small, poorly fitted or top-dose-only effect; inactive means no such curve, though single readings can be large or run the other way; further: nearly all actives have a fitted effect of over 60% in size
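First, TGR (20 nM dispensed) and NADPH were mixed with compound. Second, a 15 min room-temperature incubation followed. Third, further NADPH and then DTNB were added to start the reaction. Finally, TNB absorbance was monitored kinetically.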
FMDV antiviral: High Throughput Screening for Foot and Mouth Disease Virus Antivirals; FMDV antiviral cell-based qHTS; Potency, µM (titrated, usually from 57.9 µM), inactives show top-dose activity change, negative = inhibition, most hits filed as inhibitors; 410,000 compounds, 1.2% hits; AID 1159524, 2015; calls by dose curve; tested in HEK293T cells; further: read-out not given here; nearly all actives have a fitted effect of over 45% in size
VACV mCherry inh: qHTS for Stage-Specific Inhibitors of Vaccinia Orthopoxvirus: mCherry Reporter Primary qHTS; AID 720579, 2013; 310,000 compounds, 0.63% hits; Potency, µM (top dose mostly 36.5 µM), for inactives: at the highest dose activity change, negative = inhibition, hits mostly inhibitors; Vaccinia virus mCherry reporter infection, fluorescence; calls by dose curve; tested in A549 cells; further: nearly all actives have a fitted effect of over 35% in size
Marburg entry inh: qHTS for inhibitors of binding or entry into cells for Marburg Virus; 300,000 compounds, 1.8% hits; Potency, µM (titrated, usually from 37.8 µM), for the others: top-dose activity change, negative = inhibition, hits mostly inhibitors; Marburg virus pseudotyped entry inhibition, cell reporter; calls by dose curve; tested in HEK293 cells
* = called active by the depositor; ! = repeats disagree; [ ] = dose if it differs, or a comment. On the % scale 0 is the no-effect control and ±100 the full control effect; potency means the concentration at half of the fitted maximal effect.

CCOc1ccc(NC(=O)c2c(NCc3sccc3C)sc3c2CCCCC3)cc1 was read as Lassa entry inh -21%[46.1 µM], VACV Venus inh -3%[7.34 µM], Sm TGR block 7.9µM*, FMDV antiviral 23% and VACV mCherry inh -14%[7.34 µM].
Screening COC(=O)C1=C(C)NC(=O)/C1=C\c1cc(C)n(-c2ccccc2C)c1C returned Lassa entry inh inconclusive, VACV Venus inh -16%, Sm TGR block -22%, FMDV antiviral -1%, VACV mCherry inh inconclusive and Marburg entry inh -4%.
For CN(C)CCCN1c2ccccc2CCc2ccc(Cl)cc21 the results were Lassa entry inh inconclusive, VACV Venus inh -26%, Sm TGR block -26%, FMDV antiviral 0%, VACV mCherry inh -13% and Marburg entry inh 11µM*.
CCCCn1c(O)c(C(CC)=NC(C)c2ccccc2)c(=O)[nH]c1=O (stereo unspecified) was read as Lassa entry inh inconclusive, VACV Venus inh -29%, Sm TGR block -12%, FMDV antiviral -27%, VACV mCherry inh -10% and Marburg entry inh inconclusive.
`CCN(CC)CCN(CC)c1ccc(/C=C/c2ccnc3ccccc23)cc1` gave VACV Venus inh 11% and VACV mCherry inh -15%.
O=C(Nc1ccc2oc(-c3cc(Br)ccc3Cl)nc2c1)c1cc2ccccc2o1 was read as Lassa entry inh 6%[46.1 µM], VACV Venus inh -10%[7.34 µM], Sm TGR block 14%, FMDV antiviral -15%, VACV mCherry inh -14%[7.34 µM] and Marburg entry inh inconclusive.
CCc1cnc2c(c1SCC(=O)c1ccc(OC)cc1)c(=O)n(C)c(=O)n2C was read as Lassa entry inh inconclusive, VACV Venus inh -16%, Sm TGR block 2%, FMDV antiviral 28µM* and VACV mCherry inh -24%.
`NC(=S)N/N=C/c1ccc(/C=N/NC(N)=S)cc1` gave Sm TGR block -6% and FMDV antiviral -16%.
For C#CCOc1c(Br)cc(C2C(C(=O)OC)=C(C)NC3=C2C(=O)c2ccccc23)cc1OCC (stereo unspecified) the results were Lassa entry inh -13%[46.1 µM], VACV Venus inh -11%, Sm TGR block 28µM*, FMDV antiviral inconclusive, VACV mCherry inh -27% and Marburg entry inh inconclusive.
Cc1ccc(-c2cc(C(=O)N3CCOCC3)c3ccccc3n2)o1 was read as Lassa entry inh 12%[46.1 µM], VACV Venus inh 0%, FMDV antiviral 8%, VACV mCherry inh -11% and Marburg entry inh 3%[46.1 µM].
Screening COc1ccc(C(C)=O)cc1COC(=O)c1ccc(C)c(S(=O)(=O)N2CCOCC2)c1 returned Lassa entry inh -24%, VACV Venus inh -15%, Sm TGR block 3.5µM*, FMDV antiviral -17%, VACV mCherry inh -5% and Marburg entry inh inconclusive.
`COc1ccccc1C=CC1=CC2(C)CC1(C)C(c1ccccc1OC)CC2=O` (stereo unspecified) gave Marburg entry inh -29%[14.2 µM].
Cc1cc(C)c2nc(NNC(=O)c3ccc(S(=O)(=O)N4CCCC(C)C4)cc3)sc2c1 (stereo unspecified) was read as Lassa entry inh inconclusive, VACV Venus inh inconclusive, Sm TGR block -12%, FMDV antiviral inconclusive, VACV mCherry inh 4µM* and Marburg entry inh inconclusive.
For Cc1cccc(OCC(=O)Nc2ccc(N3CCN(C(=O)c4ccccc4)CC3)cc2)c1C the results were Lassa entry inh -18%, VACV Venus inh -22%, Sm TGR block 2%, FMDV antiviral 14µM*, VACV mCherry inh inconclusive and Marburg entry inh 3%.
N#C/C(=C(/O)CCl)c1nc2ccccc2[nH]1 was read as Lassa entry inh inconclusive, VACV Venus inh inconclusive, Sm TGR block 25µM*, FMDV antiviral 35µM*, VACV mCherry inh inconclusive and Marburg entry inh inconclusive.
`Cc1sc2ncnc(SC(C)C(=O)N3c4ccccc4Sc4ccccc43)c2c1C` (stereo unspecified) gave Lassa entry inh inconclusive, VACV Venus inh -8%, Sm TGR block 0%, FMDV antiviral -25%, VACV mCherry inh -25% and Marburg entry inh 11µM*.
Screening N#C/C(=C/C=C/c1ccccc1)C(=O)Nc1ccccc1 returned Lassa entry inh inconclusive, Sm TGR block 0%, FMDV antiviral 30% and Marburg entry inh 2.9µM*.
CCOC(=O)N/N=C1\C[C@@H](O)[C@@H](O)[C@@H]2[C@@H]3C(=O)N(Cc4ccccc4)C(=O)[C@@H]3CC[C@H]12 was read as Marburg entry inh 25%[14.2 µM].
Screening Cc1cc(C(=O)OCC(=O)N2c3ccccc3CC2C)c(C)o1 (stereo unspecified) returned Lassa entry inh 14%, VACV Venus inh -16%, Sm TGR block 25µM*, FMDV antiviral 7% and Marburg entry inh 3%.
O=C(Nc1ccc2ccccc2c1)c1ccccc1Cl was read as VACV Venus inh -11%, FMDV antiviral 23% and VACV mCherry inh inactive.
For NC(=S)NN=Cc1nccc2c(C(F)(F)C(F)(F)C(F)(F)F)cccc12 the results were VACV Venus inh 1µM*, FMDV antiviral -8% and VACV mCherry inh 0.32µM*.
Screening Cc1nc(-c2ccc(S(=O)(=O)N(C)Cc3ccccc3)cc2)co1 returned Lassa entry inh 28%[46.1 µM], VACV Venus inh 11%, Sm TGR block -13%, FMDV antiviral -42% and VACV mCherry inh -4%.
Screening COc1cccc(NC(=O)c2sc3nc(C)c(C(=O)Nc4ccc(C)cc4C)c(-c4ccc(Br)cc4)c3c2N)c1 returned Lassa entry inh 12%[46.1 µM], VACV Venus inh -5%, Sm TGR block -9%, FMDV antiviral 1%, VACV mCherry inh 10% and Marburg entry inh inconclusive.
CN1CCN(c2ccc(NC(=O)c3cccc(OCc4ccccc4)c3)cc2)CC1 was read as Lassa entry inh -17%, VACV Venus inh -23%, Sm TGR block 0%, FMDV antiviral 7% and Marburg entry inh 22µM*.
Screening O=C1OC(c2ccccc2)=C/C1=C\N1CCOCC1 returned Lassa entry inh inconclusive, Sm TGR block 20µM*, FMDV antiviral 33% and Marburg entry inh -6%.
For O=C(c1ccc2ccccc2c1)N1CCN(c2ccc(O)cc2)CC1 the results were Lassa entry inh -6%, Sm TGR block -25%, FMDV antiviral 33% and Marburg entry inh 4%.
`CCN(C(=O)c1c(C)oc2ncnc(N3CCCCC3)c12)c1cc(C)ccc1C` gave Lassa entry inh 21%[46.1 µM], VACV Venus inh -18%, Sm TGR block 10%, FMDV antiviral -23% and VACV mCherry inh -16%.
`CN1C(=O)C[C@@H](N2CCN(c3ccc(Cl)c(Cl)c3)CC2)C1=O` gave Marburg entry inh -8%.
